Source: PubChem BioAssay (Tox21)
Several values for one entry are separate records, joined by “and”; a condition that tells them apart may be missing. Equal values may be shown once. Inconclusive results are not listed. Activity calls are given as the source filed them. The call rests on the fitted dose curve; in most records, active means well fitted inhibition curve with a large enough effect in the repeat runs; inconclusive means weak or mixed curves; inactive means no such curve, though single readings can be large or run the other way.

biological target: Cytochrome P450 2C19 (Homo sapiens) (UniProt P33261); test: Cytochrome P450 Family 2 Subfamily C Member 19 (CYP2C19) small molecule antagonists: luciferase reporter qHTS assay (AID 1671197); settings: P450-Glo CYP2C19 enzyme, luciferin luminescence, 1 h; series mostly up to 115 µM; further: nearly all actives have a fitted effect of over 65% in size
Sequence (P33261 whole entry, looked up): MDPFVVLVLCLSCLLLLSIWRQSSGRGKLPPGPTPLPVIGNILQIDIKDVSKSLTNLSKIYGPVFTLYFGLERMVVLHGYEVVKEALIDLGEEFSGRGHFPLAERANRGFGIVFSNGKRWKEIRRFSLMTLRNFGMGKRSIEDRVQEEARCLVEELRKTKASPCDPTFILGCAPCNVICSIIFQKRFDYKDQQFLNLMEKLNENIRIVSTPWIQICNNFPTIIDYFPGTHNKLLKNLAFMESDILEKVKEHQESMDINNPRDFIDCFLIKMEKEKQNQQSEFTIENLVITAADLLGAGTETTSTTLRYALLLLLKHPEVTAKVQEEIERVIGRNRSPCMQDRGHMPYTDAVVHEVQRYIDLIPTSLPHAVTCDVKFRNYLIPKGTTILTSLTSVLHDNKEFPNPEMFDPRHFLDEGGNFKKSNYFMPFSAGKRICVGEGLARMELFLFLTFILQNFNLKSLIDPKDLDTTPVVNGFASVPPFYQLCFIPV
Method in brief: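 Relative luminescence units recorded 20 min after the detection reagent stopped a 1 h, 37C CYP2C19 reaction on proluciferin substrate, which was started by NADPH regeneration following 10 min room-temperature compound preincubation; ketoconazole positive control.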
On the % scale 0 is the no-effect control and ±100 the full control effect; potency means the concentration at half of the fitted maximal effect.

| SMILES | Potency | activity change, negative = inhibition |
| --- | --- | --- |
| COC(N)=O | inactive |  |
| CCOP(O)OCC | inactive |  |
| COC(=O)c1cncn1C(C)c1ccccc1 (stereo unspecified) | 3.89 µM (active) |  |
| COP(=O)(OC)O/C(=C/Cl)c1cc(Cl)c(Cl)cc1Cl | 5.31 µM (active) |  |
| CCCN(CC1CC1)c1c([N+](=O)[O-])cc(C(F)(F)F)cc1[N+](=O)[O-] | 20 µM (active) |  |
| O=C(O)C(F)(F)C(F)(F)C(F)(F)C(F)(F)C(F)(F)C(F)(F)C(F)(F)C(F)(F)C(F)(F)C(F)(F)F | inactive |  |
| CCCCC(O)(Cn1cncn1)c1ccc(Cl)cc1Cl (stereo unspecified) | 0.252 µM (active) |  |
| O=C1NCN(c2ccccc2)C12CCN(CCCOc1ccc(F)cc1)CC2 | inactive |  |
| ClC=C(Cl)Cl | inactive |  |
| O=C(NCc1cccnc1)Nc1ccc([N+](=O)[O-])cc1 | 2 µM (active) |  |
| O=C(CCl)c1ccc(Cl)cc1Cl | 17.8 µM (active) and 9.77 µM (active) |  |
| NCC(CC(=O)O)c1ccc(Cl)cc1 (stereo unspecified) |  | -14.5% [at 0.435 µM] (inactive) |
| O=C(NC(=O)c1c(F)cccc1F)Nc1ccc(OC(F)(F)C(F)OC(F)(F)F)c(Cl)c1 (stereo unspecified) | inactive |  |
| C[N+](C)(C)CCCl | inactive |  |
| CC(C)=CCOc1c2occc2cc2ccc(=O)oc12 | 4.36 µM (active) |  |
| [O-][Cl+]O | inactive |  |

| SMILES | Potency | activity change, negative = inhibition |
| --- | --- | --- |
| O=C(O)c1ccccc1C(=O)Nc1cccc2ccccc12 | 15.9 µM (active) |  |
| CNP(=O)(OC)Oc1ccc(C(C)(C)C)cc1Cl (stereo unspecified) | 8.94 µM (active) |  |
| II | 56.4 µM (active) |  |
| CC(c1ccc(O)cc1)(c1ccc(O)cc1)c1ccc(O)cc1 | 28.3 µM (active) |  |
| COc1nn(CSP(=S)(OC)OC)c(=O)s1 | 0.633 µM (active) |  |
| CCCC(Cn1cncn1)c1ccc(Cl)cc1Cl (stereo unspecified) | 0.142 µM (active) |  |
| Clc1cc(Cl)c(Cl)c(Cl)c1 | inactive |  |
| CC1CC(CC2CCC(N)C(C)C2)CCC1N (stereo unspecified) | inactive |  |
| CCC(Cl)CCl (stereo unspecified) | inactive |  |
| Cc1ccc(-c2c(Cl)nc(C#N)n2S(=O)(=O)N(C)C)cc1 | 79.6 µM (active) |  |
| CCO[C@H]1O[C@@H]2OC3(C)CC[C@H]4[C@H](C)CC[C@@H]([C@H]1C)[C@@]24OO3 | 21.9 µM (active) |  |
| S=C=NCc1ccccc1 | 5.08 µM (active) |  |
| BrCCCCBr | inactive |  |
| CCCCC(CC)COP(=O)(Oc1ccccc1)Oc1ccccc1 (stereo unspecified) | 2.83 µM (active) |  |
| O=[N+]([O-])C(Br)(CO)CO | 6.33 µM (active) |  |
| C=CCOC(C)=O | 70 µM (active) |  |

biological target: Cytochrome P450 2C9 (Homo sapiens) (UniProt P11712); test: Cytochrome P450 Family 2 Subfamily C Member 9 (CYP2C9) small molecule antagonists: luciferase reporter qHTS assay (AID 1671198); settings: P450-Glo CYP2C9 enzyme assay, luciferin luminescence; series mostly up to 115 µM; further: nearly all actives have a fitted effect of over 50% in size
Sequence (P11712 whole entry, looked up): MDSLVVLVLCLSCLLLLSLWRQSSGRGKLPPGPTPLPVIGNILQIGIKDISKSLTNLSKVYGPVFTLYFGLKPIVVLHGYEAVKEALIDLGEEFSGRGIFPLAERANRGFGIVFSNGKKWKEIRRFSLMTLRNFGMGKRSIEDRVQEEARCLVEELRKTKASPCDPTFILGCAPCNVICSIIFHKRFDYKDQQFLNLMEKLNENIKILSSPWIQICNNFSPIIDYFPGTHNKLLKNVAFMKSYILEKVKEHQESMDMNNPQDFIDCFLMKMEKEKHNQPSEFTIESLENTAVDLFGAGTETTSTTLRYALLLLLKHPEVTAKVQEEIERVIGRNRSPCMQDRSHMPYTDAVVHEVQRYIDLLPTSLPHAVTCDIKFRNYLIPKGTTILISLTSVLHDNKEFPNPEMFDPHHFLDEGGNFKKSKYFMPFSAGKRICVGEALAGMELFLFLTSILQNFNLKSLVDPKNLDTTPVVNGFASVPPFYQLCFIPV
Method in brief: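 P450-Glo proluciferin substrate with CYP2C9 enzyme; 10 min RT preincubation, then NADPH regeneration 1 h at 37C; luciferin detection reagent 20 min RT, luminescence in relative luminescence units.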

| SMILES | Potency | activity change, negative = inhibition |
| --- | --- | --- |
| COC(N)=O | inactive |  |
| CCOP(O)OCC | inactive |  |
| COC(=O)c1cncn1C(C)c1ccccc1 (stereo unspecified) | 27.5 µM (active) |  |
| COP(=O)(OC)O/C(=C/Cl)c1cc(Cl)c(Cl)cc1Cl | 23.7 µM (active) |  |
| CCCN(CC1CC1)c1c([N+](=O)[O-])cc(C(F)(F)F)cc1[N+](=O)[O-] | 31.7 µM (active) |  |
| O=C(O)C(F)(F)C(F)(F)C(F)(F)C(F)(F)C(F)(F)C(F)(F)C(F)(F)C(F)(F)C(F)(F)C(F)(F)F | 5.34 µM (active) |  |
| CCCCC(O)(Cn1cncn1)c1ccc(Cl)cc1Cl (stereo unspecified) | 0.71 µM (active) |  |
| O=C1NCN(c2ccccc2)C12CCN(CCCOc1ccc(F)cc1)CC2 | inactive |  |
| ClC=C(Cl)Cl | inactive |  |
| O=C(NCc1cccnc1)Nc1ccc([N+](=O)[O-])cc1 | 5.03 µM (active) |  |
| O=C(CCl)c1ccc(Cl)cc1Cl | 12.6 µM (active) and 17.4 µM (active) |  |
| NCC(CC(=O)O)c1ccc(Cl)cc1 (stereo unspecified) |  | 1.42% [at 0.435 µM] (inactive) |
| O=C(NC(=O)c1c(F)cccc1F)Nc1ccc(OC(F)(F)C(F)OC(F)(F)F)c(Cl)c1 (stereo unspecified) | 19.5 µM (active) |  |
| C[N+](C)(C)CCCl | inactive |  |
| CC(C)=CCOc1c2occc2cc2ccc(=O)oc12 | 0.617 µM (active) |  |
| [O-][Cl+]O | inactive |  |

| SMILES | Potency | activity change, negative = inhibition |
| --- | --- | --- |
| O=C(O)c1ccccc1C(=O)Nc1cccc2ccccc12 | 17.8 µM (active) |  |
| CNP(=O)(OC)Oc1ccc(C(C)(C)C)cc1Cl (stereo unspecified) | 35.6 µM (active) |  |
| II | 31.7 µM (active) |  |
| CC(c1ccc(O)cc1)(c1ccc(O)cc1)c1ccc(O)cc1 | 10 µM (active) |  |
| COc1nn(CSP(=S)(OC)OC)c(=O)s1 | 5.48 µM (active) |  |
| CCCC(Cn1cncn1)c1ccc(Cl)cc1Cl (stereo unspecified) | 5.64 µM (active) |  |
| Clc1cc(Cl)c(Cl)c(Cl)c1 | inactive |  |
| CC1CC(CC2CCC(N)C(C)C2)CCC1N (stereo unspecified) | inactive |  |
| CCC(Cl)CCl (stereo unspecified) | inactive |  |
| Cc1ccc(-c2c(Cl)nc(C#N)n2S(=O)(=O)N(C)C)cc1 | 11.2 µM (active) |  |
| CCO[C@H]1O[C@@H]2OC3(C)CC[C@H]4[C@H](C)CC[C@@H]([C@H]1C)[C@@]24OO3 | 11 µM (active) |  |
| S=C=NCc1ccccc1 | 36 µM (active) |  |
| BrCCCCBr | inactive |  |
| CCCCC(CC)COP(=O)(Oc1ccccc1)Oc1ccccc1 (stereo unspecified) | 3.99 µM (active) |  |
| O=[N+]([O-])C(Br)(CO)CO | 5.03 µM (active) |  |
| C=CCOC(C)=O | 55.6 µM (active) |  |

biological target: Cytochrome P450 1A2 (Homo sapiens) (UniProt P05177); test: Cytochrome P450 Family 1 Subfamily A Member 2 (CYP1A2) small molecule antagonists: luciferase reporter qHTS assay (AID 1671199); settings: P450-Glo CYP1A2 enzyme, luciferin luminescence, 1 h; series mostly up to 115 µM; further: nearly all actives have a fitted effect of over 50% in size
Sequence (P05177 whole entry, looked up): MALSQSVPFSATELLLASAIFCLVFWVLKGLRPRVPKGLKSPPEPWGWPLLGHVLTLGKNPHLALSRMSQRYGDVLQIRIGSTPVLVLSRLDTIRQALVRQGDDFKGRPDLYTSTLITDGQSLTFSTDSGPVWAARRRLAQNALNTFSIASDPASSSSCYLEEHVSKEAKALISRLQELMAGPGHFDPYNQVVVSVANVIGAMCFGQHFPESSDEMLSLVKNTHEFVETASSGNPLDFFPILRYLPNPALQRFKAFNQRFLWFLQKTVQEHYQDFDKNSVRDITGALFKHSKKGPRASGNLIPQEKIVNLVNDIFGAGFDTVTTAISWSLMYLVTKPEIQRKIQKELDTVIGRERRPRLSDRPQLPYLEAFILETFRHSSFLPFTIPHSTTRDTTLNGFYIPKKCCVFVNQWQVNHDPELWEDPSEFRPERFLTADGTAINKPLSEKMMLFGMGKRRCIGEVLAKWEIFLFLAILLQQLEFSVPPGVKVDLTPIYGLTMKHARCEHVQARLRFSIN
Method in brief: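 Enzymatic CYP1A2 assay, human, luminescent: 10 min compound–enzyme–substrate preincubation, 1 h NADPH-dependent turnover, 20 min detection step, room temperature throughout. Reduced light indicates lower CYP1A2 activity.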

| SMILES | Potency | activity change, negative = inhibition |
| --- | --- | --- |
| COC(N)=O | 35.6 µM (active) |  |
| CCOP(O)OCC | inactive |  |
| COC(=O)c1cncn1C(C)c1ccccc1 (stereo unspecified) | inactive |  |
| COP(=O)(OC)O/C(=C/Cl)c1cc(Cl)c(Cl)cc1Cl | 2.66 µM (active) |  |
| CCCCC(O)(Cn1cncn1)c1ccc(Cl)cc1Cl (stereo unspecified) | 35.6 µM (active) |  |
| O=C1NCN(c2ccccc2)C12CCN(CCCOc1ccc(F)cc1)CC2 | inactive |  |
| ClC=C(Cl)Cl | inactive |  |
| O=C(CCl)c1ccc(Cl)cc1Cl | 35.4 µM (active) and 12.9 µM (active) |  |
| NCC(CC(=O)O)c1ccc(Cl)cc1 (stereo unspecified) |  | 12.7% [at 0.435 µM] (inactive) |
| C[N+](C)(C)CCCl | inactive |  |
| CC(C)=CCOc1c2occc2cc2ccc(=O)oc12 | 0.229 µM (active) |  |
| [O-][Cl+]O | inactive |  |
| O=C(O)c1ccccc1C(=O)Nc1cccc2ccccc12 | 12.6 µM (active) |  |
| CNP(=O)(OC)Oc1ccc(C(C)(C)C)cc1Cl (stereo unspecified) | 35.6 µM (active) |  |
| CC(c1ccc(O)cc1)(c1ccc(O)cc1)c1ccc(O)cc1 | inactive |  |
| CCCC(Cn1cncn1)c1ccc(Cl)cc1Cl (stereo unspecified) | 22.4 µM (active) |  |
| CC1CC(CC2CCC(N)C(C)C2)CCC1N (stereo unspecified) | 32.2 µM (active) |  |
| CCC(Cl)CCl (stereo unspecified) | inactive |  |
| Cc1ccc(-c2c(Cl)nc(C#N)n2S(=O)(=O)N(C)C)cc1 | 22.4 µM (active) |  |
| S=C=NCc1ccccc1 | 28.6 µM (active) |  |
| CCCCC(CC)COP(=O)(Oc1ccccc1)Oc1ccccc1 (stereo unspecified) | 25.2 µM (active) |  |
| O=[N+]([O-])C(Br)(CO)CO | 17.8 µM (active) |  |
